Bioassay records deposited in PubChem by Broad Institute.
Sampled rows, rich in hits. Any-hit rate of the full collection: about 3.8%.
esBAF inh: inhibitors of esBAF chromatin remodeling in mouse ES cells | AID 602393 | reporter increase, % at 12.5 µM | Bmi1-luciferase knock-in reporter, 24 h; 100% = twice the neutral-well signal | actives 2% (n = 350,000); in the data active means activation above about 40%; inconclusive means no clear call, values can overlap the other calls;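 further: a rise in the Bmi1 reporter signal indicates esBAF inhibition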
HSF1 activator: increases HSF-1 driven luciferase reporter signal; actives 1.7% (n = 300,000); activation, % at 9 µM; NIH3T3-HGL HSF-1 luciferase reporter, MG132, 8 h; 100% = twice DMSO control signal;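 active means mean replicate activation of at least 50% with a set share of replicates each reaching 50%; inconclusive means only one of those two conditions met; inactive means mean below 50% and too few replicates reaching it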
Wnt bcat act: activators of Wnt/beta-catenin signaling. activation, % at 9.35 µM. AID 743398. Wnt/beta-catenin reporter cell assay, activator, plate reader. actives 1.2% (n = 300,000); in the data active means activation above about 30%, passing the limit was not always enough; inconclusive means no clear call, values can overlap the other calls
HSF1 inhib: HSF1 inhibition; AID 2098; activity change, negative = inhibition, % at 7.5 µM (by protocol); actives 0.77% (n = 300,000); NIH3T3-HGL HSE-luciferase, MG132-induced, luminescence 8 h; stronger effect = lower value;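 active means more than half of replicate wells show activity change below -50%, luminescence cut by over half; inconclusive means some wells, but at most half, below -50%; inactive means no replicate well below -50%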;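 further: luciferase reports HSF-1 transcriptional activity via heat shock element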
MITF TRPM1 HTS: activators of MITF-driven TRPM1 promoter activity in SK-MEL-5 cells | SK-MEL-5 TRPM1-promoter luciferase, 24 h; % of positive control, neutral wells = 0 | activation, % at 12.5 µM | actives 0.75% (n = 300,000);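 active means mean activation of at least 80% with every replicate also reaching 80%; inconclusive means mean reaches 80% but some replicate falls short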
Each line names hits and unclear results; the compound was inactive in the other large screens.

COc1cccc(C(=O)N/N=C/C(Br)=C/c2ccccc2)c1	HSF1 activator 56 (no result: esBAF inh, Wnt bcat act)
CO[C@H]1CN(C)C(=O)c2cc(NC(=O)c3cccc(F)c3)ccc2OC[C@H](C)N(C(C)=O)C[C@@H]1C	none (no result: HSF1 activator, Wnt bcat act, HSF1 inhib, MITF TRPM1 HTS)
O=C(Nc1ccc(OCC(F)(F)C(F)F)c(C(F)(F)F)c1)c1ccccc1O	HSF1 activator 66 (no result: esBAF inh)
CO[C@@H]1CN(C)C(=O)c2cc(NC(=O)Nc3cc(F)ccc3F)ccc2OC[C@@H](C)N(C(=O)c2ccccn2)C[C@H]1C	none (no result: HSF1 activator, Wnt bcat act, HSF1 inhib, MITF TRPM1 HTS)
CCCOc1ccc(-c2cnc(N)s2)cc1	esBAF inh 76, MITF TRPM1 HTS 88
Cc1noc(C)c1NC(=O)Nc1ccc2c(c1)CC(=O)N([C@@H](C)CO)C[C@H](C)[C@H](CN(C)C)O2	none (no result: HSF1 activator, Wnt bcat act, HSF1 inhib, MITF TRPM1 HTS)
O=C(Nc1ccc(Cl)cc1)Nc1cccc2nsnc12	esBAF inh 91, Wnt bcat act inconclusive
COc1ccc(NC(=O)CN(C)CC(=O)Nc2ccc(Cl)c(S(=O)(=O)N(C)C)c2)cc1	none
COc1ccc(/C=N/NS(=O)(=O)c2ccc(C)cc2)cc1OC(=O)c1ccccc1	none (no result: HSF1 activator, Wnt bcat act, HSF1 inhib)
O=C(N/N=C/C=C\c1ccccc1)c1cnccn1	none (no result: esBAF inh)
CC(C)(C)C(=O)/C=C/c1ccc(Oc2ccccc2)cc1	Wnt bcat act 33, HSF1 inhib -59
Cc1ccc(S(=O)(=O)N(C)C[C@H]2Oc3ccc(NC(=O)Cc4ccccc4)cc3C(=O)N([C@@H](C)CO)C[C@@H]2C)cc1	none (no result: HSF1 activator, Wnt bcat act, HSF1 inhib, MITF TRPM1 HTS)
CNC(=O)C[C@@H]1CC[C@H]2[C@H](COc3ccc(NC(=O)Nc4ccc(C)cc4)cc3C(=O)N2C)O1	none (no result: HSF1 activator, Wnt bcat act, HSF1 inhib, MITF TRPM1 HTS)
O=C(O)CSc1nnc(COc2ccc(Br)cc2)n1-c1ccccc1	none
Cc1cc(C(=O)OCc2nc3ccccc3s2)c(C)o1	esBAF inh 72 (no result: Wnt bcat act)
C[C@@H]1CN([C@H](C)CO)C(=O)c2cccc(NC(=O)c3ccc(-c4nccs4)cc3)c2O[C@H]1CN(C)Cc1ccc(C(F)(F)F)cc1	none (no result: HSF1 activator, Wnt bcat act, HSF1 inhib, MITF TRPM1 HTS)
COc1cc(-c2noc(-c3cccs3)n2)cc(OC)c1OC	none
O=C(CCS(=O)(=O)c1ccccc1)NC12CC3CC(CC(C3)C1)C2	MITF TRPM1 HTS 97
O=C(C[C@@H]1C[C@H]2c3cc(NS(=O)(=O)c4ccc(F)cc4)ccc3O[C@H]2[C@@H](CO)O1)NCc1cc(F)ccc1F	none (no result: HSF1 activator, Wnt bcat act, HSF1 inhib, MITF TRPM1 HTS)
CCOc1ccc(-c2nc(CSc3nnc(N)s3)cs2)cc1	esBAF inh 49, HSF1 activator 62 (no result: Wnt bcat act)
Nc1ccc(CSc2ccc(Cl)cc2)c(Cl)c1	esBAF inh 103, Wnt bcat act 57, MITF TRPM1 HTS 135 (no result: HSF1 activator, HSF1 inhib)
O=C(Cn1nc(-c2ccc(Cl)cc2)ccc1=O)NCC1CCCO1 (stereo not given)	HSF1 inhib -56.6
Fc1ccc(-c2nc3ccccc3[nH]2)cc1	esBAF inh 70.4, Wnt bcat act 58.3
Cc1cccc(NC(=O)CSc2nnc(-c3ccco3)c(-c3ccco3)n2)c1C	HSF1 activator 89 (no result: esBAF inh, Wnt bcat act)
CC(=O)NCCc1csc(-c2ccccc2)n1	none (no result: Wnt bcat act)
Cn1c(=O)[nH]c(=O)c2c1nc([N+](=O)[O-])n2Cc1ccccc1	HSF1 activator 155 (no result: esBAF inh)
COc1ccc(-c2nc(-c3ccncc3)no2)cc1OC	esBAF inh 63 (no result: Wnt bcat act, MITF TRPM1 HTS)
Cc1ccc(NC(=O)Nc2cc(C)on2)cc1	none (no result: esBAF inh)
Cc1oc2cc3c(C(=O)N4CCCCC4)c(C)oc3cc2c1C(=O)N1CCCCC1	esBAF inh 149 (no result: Wnt bcat act)
Nc1c(Nc2ccccc2)c2ccccc2oc1=O	HSF1 activator 88
C[C@H](CO)N1C[C@H](C)[C@@H](CN(C)C(=O)c2cccc(F)c2)Oc2ncc(-c3cccnc3)cc2C1=O	none (no result: HSF1 activator, Wnt bcat act, HSF1 inhib, MITF TRPM1 HTS)
O=C(Nc1sc2c(c1C(=O)O)CCC2)c1cccs1	esBAF inh 46 (no result: Wnt bcat act)
Cc1nn(-c2ccccc2)c(/N=C/c2ccc(O)cc2)c1-c1ccccc1	esBAF inh inconclusive, HSF1 activator 56, MITF TRPM1 HTS 83 (no result: Wnt bcat act)
COc1cc(SC)ccc1C(=O)NCc1ccccc1	none
O=C(CCl)N(C/C=C/c1ccccc1)c1ccc2c(c1)OCCO2	HSF1 inhib -77 (no result: esBAF inh)
Clc1ccc(OCCCCSc2ncccn2)cc1	none (no result: esBAF inh, Wnt bcat act)
COc1cc(OC)cc(C(=O)Nc2ccc3nc4n(c(=O)c3c2)CCCCC4)c1	esBAF inh 53
N/C(=N\OC(=O)CCCOc1ccc(Cl)cc1Cl)c1ccccn1	none
O=C(NCCc1cccc(Cl)c1)c1ccc2c(c1)OCO2	Wnt bcat act 45 (no result: esBAF inh)
CC(Sc1nncn1C)C(=O)Nc1ccc(N2CCCCC2)cc1 (stereo not given)	Wnt bcat act 33.7 (no result: HSF1 activator, HSF1 inhib)
O=C(O)c1ccc(NC(=S)NC(=O)c2ccc(-c3ccccc3)cc2)cc1	none
